Experimental data taken from PubChem BioAssay AID1259374 (The Scripps Research Institute Molecular Screening Center, 2018).
In all, about 650,000 compounds went through this assay and about 5,900 (0.91%) were called active. This is one part of a sample in which actives are shown more often than they occur. Unmarked numbers belong to inactive results. No stated cut-off is given here; in the data, active means inhibition above about 50%; inactive means the rest.

target: Microphthalmia-associated transcription factor (Homo sapiens) (UniProt O75030); assay: MITF inhibitors, primary screen, biochemical, AlphaScreen, human (AID 1259374); conditions: AlphaScreen MITF homodimerization, bead proximity signal; at 2.6 µM; active compounds read high;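 further: 0% = vehicle wells with protein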
Sequence (O75030 whole entry, looked up): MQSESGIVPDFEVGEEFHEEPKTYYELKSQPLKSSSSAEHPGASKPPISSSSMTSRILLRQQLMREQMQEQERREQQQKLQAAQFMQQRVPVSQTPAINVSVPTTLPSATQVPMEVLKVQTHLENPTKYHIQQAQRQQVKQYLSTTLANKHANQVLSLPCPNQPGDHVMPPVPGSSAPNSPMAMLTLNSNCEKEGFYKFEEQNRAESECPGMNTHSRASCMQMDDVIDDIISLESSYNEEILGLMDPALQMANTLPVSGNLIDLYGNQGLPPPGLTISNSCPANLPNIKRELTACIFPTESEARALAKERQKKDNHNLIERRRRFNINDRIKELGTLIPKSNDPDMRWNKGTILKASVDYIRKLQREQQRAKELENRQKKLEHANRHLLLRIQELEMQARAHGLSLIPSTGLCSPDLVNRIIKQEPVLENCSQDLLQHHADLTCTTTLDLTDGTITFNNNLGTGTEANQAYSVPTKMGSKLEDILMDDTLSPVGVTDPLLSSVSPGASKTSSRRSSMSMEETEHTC

Compound	inhibition
Cc1ccc(C)c(N2CCN(Cc3nnnn3Cc3ccc(F)cc3)CC2)c1	13.1%
CCOc1cc(CN2CCN(Cc3cccc(OC)c3)C(CCO)C2)ccc1O (configuration not stated)	-2.92%
O=C(Nc1ccc2nsnc2c1NC(=O)c1ccc2nsnc2c1)c1ccc2nsnc2c1	1.05%
O=C(Nc1nc2ccccc2n1CCOc1ccc(F)cc1)c1ccc(Cl)cc1	-6.19%
COc1ccc(C(=O)NC(NC(=O)c2ccc(OC)cc2)c2cccc(OC)c2)cc1	9.45%
c1ccc(CCNc2nccc(Nc3ccncn3)n2)cc1	-8.19%
Cc1ccc(C)c(NC(=S)N(Cc2ccccc2C)CC2CCC(C(=O)O)CC2)c1 (configuration not stated)	13.3%
COc1ccc(Cn2c(CCC(=O)Nc3cccc(SC)c3)nc3cccnc32)cc1	-3.6%
CC1=C(C(=O)OC2CCCC2)C(c2ccc(C)o2)C2=C(CCCC2=O)N1 (configuration not stated)	2.33%
CN1CCN(CC(O)COc2ccc3ccccc3c2)CC1 (configuration not stated)	18.6%
CN1CCN(CCC(=O)N/N=C/c2ccsc2)CC1	53.5% (active)
COc1cc(CN2CCCN(C)CC2)c([N+](=O)[O-])cc1OC	14.7%
O=c1[nH]nc(SCc2ccc(Cl)cc2)c(=O)[nH]1	4.19%
CCOC(=O)C1=C(C)N=c2s/c(=C\c3c[nH]c4ccccc34)c(=O)n2C1c1ccc(OC)c2ccccc12 (configuration not stated)	12.2%
Cn1c(=O)oc2cc(S(=O)(=O)N3CCC(C(=O)NCCC4=CCCCC4)CC3)ccc21	-12.8%
CCC(C)(C)C(=O)N1CCN(Cc2ccc3c(c2)OCO3)CC1	9.89%
O=C1NC(=S)N(c2ccccc2)C(=O)/C1=C/c1ccccc1	17.4%
CCCc1[nH]n(-c2ccc(F)cc2)c(=O)c1CNN1CCOCC1	-2.83%
Cc1ccccc1NC(=O)NCCOc1cc(N2CCCC2)ncn1	63.9% (active)
Oc1ccc(/C=N/Nc2ccccc2Cl)c(O)c1O	56.2% (active)
CSc1nnc(SCc2nc3sc(C(=O)O)c(C)c3c(=O)[nH]2)s1	55.8% (active)
COc1ccc(OCCn2ccnc2C)cc1	57.2% (active)
C/C(=N\NC(=O)C(O)(c1ccccc1)c1ccccc1)c1ccccc1O	-4.23%

Compound	inhibition
O=C1c2ccccc2C(=O)c2c1cccc2S(=O)(=O)N1CCCC1	10.2%
Cc1nc2sc(C(c3ccco3)N3CCC4(CC3)OCCO4)c(O)n2n1 (configuration not stated)	13.4%
CC(=O)Nc1ccc(OCC(O)CN2CCN(c3cccc(C(F)(F)F)c3)CC2)cc1 (configuration not stated)	10.8%
CCOC(=O)C(NC(=O)c1ccc(N2CC3CC(C2)c2cccc(=O)n2C3)c(NC(=O)c2cc(OC)cc(OC)c2)c1)C(=O)OCC (configuration not stated)	-6.03%
CC(C)NC(=O)Cn1nc(SCc2ccccn2)nc1N	2.01%
COc1ccc2c(c1)OC(C)CN(C(=O)C1CCCCCN1C)C2 (configuration not stated)	1.95%
COC(=O)CSCC(=O)Nc1cc(C(F)(F)F)ccc1Cl	3.79%
CC(C)(CO)NC(=O)CCC1(Cc2ccc3ccccc3c2)CCC(=O)N1 (configuration not stated)	5.16%
O=C(NCc1ccccc1)c1ccc2c(c1)nc(SCc1ccc([N+](=O)[O-])cc1)n1c3ccccc3nc21	13.9%
CCCCC(=O)NC(c1ccc(OC)cc1)c1cc([N+](=O)[O-])c2cccnc2c1O (configuration not stated)	18.8%
O=C(Nc1ccc(F)cc1F)c1cc([N+](=O)[O-])ccc1Cl	-3.07%
COc1cccc(CN2CCN3C(=O)[C@H]4CCCN4C(=O)[C@H]3C2)c1	-17.2%
CCOC(=O)N1CCN(c2cc(NCCO)c3c4c(onc24)-c2ccccc2C3=O)CC1	15.8%
CCC1CCc2c(sc3nc(SCC(=O)Nc4ccc(Br)cc4)n(-c4ccccc4)c(=O)c23)C1 (configuration not stated)	10.8%
Cc1ccc2c(=O)c(CN3CCN(C)CC3)c(C)[nH]c2c1C	10%
COC(=O)c1ccc(N2CCOCC2)c([N+](=O)[O-])c1	10.3%
Cc1cccc(C(=S)N2CCOCC2)c1	-19.2%
CCOc1cc(CN2CCC(C(=O)NCCc3ccccc3)CC2)ccc1O	-1.67%
CCC(C)Oc1cccc(OCCN2CCN(C)CC2)c1 (configuration not stated)	-22.9%
Cc1nn(C)c(C)c1-c1cc(C(=O)NCCO)ccn1	8.26%
COc1ccc(C2=N/C(=C\c3ccco3)C(=O)O2)cc1OC	14.6%
COCCN(CCOC)C(=O)CSc1nnc2nc(C)cc(C)n12	9.62%
CC(=O)c1cccc(N2C(=O)c3cccnc3C2=O)c1	50.6% (active)

Compound	inhibition
C[C@H](O)[C@H]1NC(=O)[C@H]2CN(C(=O)c3ccccc3)CCN2C1=O	-12.5%
COc1cccc(C(=O)N2CCN(Cc3cc(OC)c(OC)cc3OC)CC2)c1	63.4% (active)
Cc1nccn1CC(O)COc1ccc(Br)cc1 (configuration not stated)	4.86%
N=C1/C(=C\c2ccc([N+](=O)[O-])o2)C(=O)N=C2SC(N3CCOCC3)=NN12	74.2% (active)
O=S(=O)(c1ccc(Br)cc1Cl)N1CCN(CCc2ccncc2)CC1	75.3% (active)
CCCOc1cccc(C(=O)Nc2ccc3oc(-c4cccc5c(Br)cccc45)nc3c2)c1	3.22%
COc1ccc(-c2nc3ccccc3[nH]2)cc1OC	10.1%
COc1cccc(CN2CCOCC2)c1OC	-5.85%
CCc1ccc(NC(=O)C(=O)NCCCN2CCOCC2)cc1	12.7%
Nc1ccc(S(=O)(=O)O)c2cc(S(=O)(=O)O)cc(O)c12	63.3% (active)
Cc1sc(NC(=O)c2ccco2)c(C(c2ccccn2)N2CCN(C)CC2)c1C (configuration not stated)	12.4%
Cc1ccc(C)n1C(Cc1ccccc1)C(=O)O (configuration not stated)	66.9% (active)
O=C(NCC1CCCO1)C1CCC(Cn2c(SCc3ccc([N+](=O)[O-])cc3)nc3ccccc3c2=O)CC1 (configuration not stated)	1.86%
CC(=O)Oc1cccc(N2C(=O)c3cccnc3C2=O)c1	38.1%
NC(=O)CC[C@H](NC(=O)c1ccc(F)cc1)C(=O)OCC(=O)c1ccccc1	1.49%
O=C(CSc1cn(Cc2cccc(F)c2)c2ccccc12)Nc1ccccc1	-4.78%
CCNc1nc(NCC)nc(C(=O)O)n1	55.1% (active)
CCOC(=O)c1[nH]c(COC(C)=O)c(CCC(=O)OC)c1C	-19.8%
Cc1ccc(C)c(OCCN2CCOCC2)c1C	54.9% (active)
CCCCCCC1CCC(C(=O)Oc2ccc(C(=O)OCC)cc2)CC1 (configuration not stated)	7.45%
CSc1ccc(CN2CCN(Cc3cccc(Oc4ccccc4)c3)CC2)cc1	52% (active)
